Inconclusive results are not listed. Activity calls are given as the source filed them. Unless noted, calls follow the shape of the dose curve; as a rule, active = well fitted curve in the direction sought with a large enough effect; inconclusive = small, poorly fitted or top-dose-only effect, or another doubt; inactive = no such curve, though single readings can be large; an effect the other way counts as inactive or inconclusive.

The results in this text go back to PubChem BioAssay (NCATS).

A short description of test [1]: qHTS profiling for inhibitors of Plasmodium falciparum (3D7) proliferation (AID 743322; call rule not given here;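 also: infected erythrocytes exposed to compound for 72 h before lysis; 100% = DMSO vehicle wells and 0% = 0.29 µM artemisinin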). The following applies: P. falciparum 3D7 proliferation; at 28.7 µM (top of the series). In a few lines: (§1)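 Parasite DNA was quantified by SYBR Green I fluorescence (ex 485, em 535 nm) after overnight lysis in saponin/Triton buffer at room temperature. Cultures at 0.3% parasitemia and 2.5% hematocrit were first exposed to compound for 72 h at 37 C; signals were normalised to artemisinin (0.29 uM) and vehicle wells.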

The nature of test [2]: qHTS profiling for inhibitors of Plasmodium falciparum (DD2) proliferation (AID 743323; call rule not given here). To be noted: lower = more inhibition; at 28.7 µM (top of the series). The method, boiled down:
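Parasite DNA quantified by SYBR Green fluorescence (ex 485, em 535 nm) after saponin/Triton lysis and overnight dark incubation. Cultures: 0.3% parasitemia, 2.5% hematocrit, 72 h, 37 C; data scaled between DMSO and 0.29 uM artemisinin.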
In general terms: In qHTS, concentration-response curves come from the screen itself.

Test [3] in a line: qHTS profiling for inhibitors of Plasmodium falciparum (HB3) proliferation (AID 743324).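 Also: 100% = DMSO vehicle wells and 0% = artemisinin-treated control wells.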 The following applies: Plasmodium falciparum HB3 blood-stage proliferation; at 28.7 µM (top of the series). The method, boiled down:
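SYBR Green fluorescence (485 ex/535 em) of lysed cultures, incubated overnight at room temperature in the dark, quantifies parasite DNA. Infected erythrocytes at 0.3% parasitemia and 2.5% hematocrit were exposed 72 h; values normalized to DMSO and 0.29 uM artemisinin controls.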

Test [4] in a line: qHTS profiling of the MIPE4 collection as inhibitors of Plasmodium falciparum (3D7) proliferation (AID 743344; call rule not given here;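 also: scaled between DMSO vehicle wells and 0.29 µM artemisinin as full inhibition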). The following applies: P. falciparum 3D7 in erythrocytes, SYBR Green DNA fluorescence, 72 h; at 28.5 µM (top of the series) unless noted. The method, boiled down:
as §1

Test [5] can be described thus: qHTS Assay for Identifying Gametocytocidal Compounds (AID 743244). Also: potency is read from the fitted curve at half-maximal effect.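 As to max response: % is scaled to controls: 0 for no effect and ±100 for the full control effect; actives lower the fluorescent signal which means gametocytes are killed.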 The following applies: P. falciparum 3D7 stage III-V gametocytes, alamarBlue, 72 h; max response: stronger effect = lower value. The method, boiled down: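 In this qHTS viability screen, late-stage 3D7 gametocytes are incubated with compound for 72 h, then with alamarBlue for 24 h; reduced resorufin fluorescence marks killing.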

Test [6] in a line: qHTS assay for cell viability of HEK293 cells (AID 743288). Also: % is scaled to controls: 0 for no effect and ±100 for the full control effect; nearly all actives have a fitted effect of over 50% in size. The following applies: ATP luminescence (CellTiter-Glo), 18 h, stronger effect = lower value. The method, boiled down: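 Steps: plate 2,000 parental HEK293 cells per well; incubate ≥5 h, 37 C; add compounds in DMSO; incubate 18 h, 37 C; add CellTiter-Glo; wait 30 min at room temperature; read luminescence.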
Test [7] in a line: qHTS assay for cell viability of the p53RE-bla HCT-116 cell line (AID 743292). Also: % is scaled to controls: 0 for no effect and ±100 for the full control effect; nearly all actives have a fitted effect of over 55% in size. In a few lines:
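Compound-exposed HCT-116 (p53RE-bla) cells, 4,000 per well, were kept 16 h at 37 C following a 5 h preincubation. Cell number was estimated from total ATP by CellTiter-Glo luminescence read after 30 min at room temperature.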

Test [8] deals with T1, Hexokinase-4 (Homo sapiens) + Glucokinase regulatory protein (Homo sapiens) (UniProt P35557+Q14397). As to the kind of experiment: qHTS assay for inhibitors of recombinant human GCK-GKRP interaction: Diaphorase-coupled assay (AID 743205). The source says: Glucokinase (GCK) is a glucose sensor in hepatocytes and pancreatic beta-cells. Hepatic GCK is regulated by glucokinase regulatory protein (GKRP), which is predominantly localized to the liver. GKRP binds to GCK inhibiting its activity in the fasting state while in the presence of glucose the GKRP is displaced. There is an additional layer of regulation by fructose 1-phosphate and fructose 6-phosphate, which inhibit and enhance the GCK-GKRP interaction, respectively. GCK plays a role in glucose homeostasis and there is an interest in the development of strategies to activate GCK to lower blood glucose levels in type 2 diabetes. To date the majority of effort has focused on direct activation of GCK and the assays developed herein look to activate GCK by inhibiting its binding to GKRP. A compound that inhibits the interaction of GCK with GKRP could be important for the treatment of diabetes and can also be used as a tool compound to further elucidate GCK-GKRP biology. To that end, we have developed a sensitive HTS biochemical assay where in GCK activity is coupled to G6PDH and Diaphorase to interrogate the GCK-GKRP interaction. This assay was screened against a small compound library to look for modulators of activity.
T1 sequence (P35557 whole entry, looked up): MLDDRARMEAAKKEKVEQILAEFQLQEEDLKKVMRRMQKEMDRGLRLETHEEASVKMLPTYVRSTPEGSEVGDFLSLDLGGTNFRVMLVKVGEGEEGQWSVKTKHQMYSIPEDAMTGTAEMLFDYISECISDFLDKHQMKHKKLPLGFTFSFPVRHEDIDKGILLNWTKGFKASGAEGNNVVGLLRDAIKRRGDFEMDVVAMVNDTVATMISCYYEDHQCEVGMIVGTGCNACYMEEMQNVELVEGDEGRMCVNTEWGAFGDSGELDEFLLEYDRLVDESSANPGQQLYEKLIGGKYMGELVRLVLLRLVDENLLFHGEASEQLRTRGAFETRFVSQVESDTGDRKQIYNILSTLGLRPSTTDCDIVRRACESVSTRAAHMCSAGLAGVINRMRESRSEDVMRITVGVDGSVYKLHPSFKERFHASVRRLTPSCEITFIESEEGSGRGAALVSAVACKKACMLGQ
T1 sequence (Q14397 whole entry, looked up): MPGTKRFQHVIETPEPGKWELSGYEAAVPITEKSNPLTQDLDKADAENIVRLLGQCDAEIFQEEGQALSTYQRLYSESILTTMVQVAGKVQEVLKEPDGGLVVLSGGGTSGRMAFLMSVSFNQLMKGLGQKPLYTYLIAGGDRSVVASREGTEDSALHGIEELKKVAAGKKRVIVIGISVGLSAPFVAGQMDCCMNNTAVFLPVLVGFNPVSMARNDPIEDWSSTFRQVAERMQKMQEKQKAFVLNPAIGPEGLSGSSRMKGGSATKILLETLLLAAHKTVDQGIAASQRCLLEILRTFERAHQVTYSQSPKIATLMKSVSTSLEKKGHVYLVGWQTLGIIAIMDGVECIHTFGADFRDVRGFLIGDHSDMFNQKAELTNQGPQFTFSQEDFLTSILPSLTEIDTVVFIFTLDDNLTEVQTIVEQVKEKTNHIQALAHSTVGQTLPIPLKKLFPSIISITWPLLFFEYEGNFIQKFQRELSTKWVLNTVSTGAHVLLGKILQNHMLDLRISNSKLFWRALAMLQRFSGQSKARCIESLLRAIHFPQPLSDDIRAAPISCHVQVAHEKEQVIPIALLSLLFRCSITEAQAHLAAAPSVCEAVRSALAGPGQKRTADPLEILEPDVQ
2 uL of substrate (columns 1-48) are dispensed into Greiner, black solid-bottom 1536-well assay plates. Compounds (23 nL) are then transferred via Kalypsys pin tool equipped with 1536-pin array (10 nL slotted pins, V&P Scientific, San Diego, CA). […] Following addition of compound and a 20 minute incubation, 1 uL of enzyme mix (GST-GCK, FLAG-GKRP and diaphorase) is added to columns 1, 2, 4-48 and 1 uL of no enzyme mix (FLAG-GKRP and diaphorase) is added to column 3 and the fluorescent product resorufin generated from resazurin was monitored on a Viewlux (PerkinElmer, Shelton, CT, USA) with excitation at 525 nm and emission at 590 nm in kinetic mode where the plate was read every minute for 30 minutes. […]

In test [9] the target is T1, Hexokinase-4 (Homo sapiens) + Glucokinase regulatory protein (Homo sapiens). The test can be described thus: qHTS assay for inhibitors of recombinant human GCK-GKRP interaction: ADP-Glo assay (AID 743206).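 Also: plate controls were DMSO plus enzyme for no effect and no enzyme for full effect.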 The method, boiled down:
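Pin-transferred compounds meet a 15 nM GST-GCK/15 nM FLAG-GKRP/2 uM S6P mix (dispense concentrations). ATP is then added to 0.4 mM final with 5 mM glucose, and the reaction runs 60 min at room temperature. ADP is quantified luminescently.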

Test [10] has the same target. As to the kind of experiment: qHTS assay for inhibitors of recombinant human GCK-GKRP interaction: HTRF assay (AID 743207).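 Also: 0% = DMSO with GCK present and -100% = DMSO wells lacking GCK.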 In a few lines: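 HTRF binding of 5 nM GST-GCK and 5 nM FLAG-GKRP with 2 uM S6P in pH 7.1 Hepes buffer (MgCl2, KCl, DTT, Tween 20, BSA). Anti-FLAG XL665 and anti-GST donor added, 60 min at room temperature; 665/615 nm read, normalized to with- and without-GCK controls.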

As for `O=C(O)CCCCCC(=O)NN=C1CCCC1`, the remaining parasite growth % (stronger effect = lower value) in [1] is 92.8%. Moreover, the activity, percent of control in test [2] turned out to be 96.4%. Moreover, the remaining proliferation (% of control), lower = more inhibition in test [3] was 107%. In test [4], this molecule yielded a parasite growth, % of DMSO control of 101%.

For `Cn1c(Nc2ccc(C(F)(F)F)cc2)nc2cc(Oc3ccnc(-c4ncc(C(F)(F)F)[nH]4)c3)ccc21`, in [5], the Potency was 23.5 µM (active). The remaining parasite growth % (stronger effect = lower value) in [1] was -1.53%. Also, the activity, percent of control in test [2] amounted to 0.692%. The remaining proliferation (% of control), lower = more inhibition in test [3] is -0.79%.

On to `COc1cc(C)c(Sc2cnc(NC(=O)c3ccc(CNC(C)C(C)(C)C)cc3)s2)cc1C(=O)N1CCN(C(C)=O)CC1` (stereo not drawn), for which, in test [1], the remaining parasite growth % (stronger effect = lower value) came to 8.84%. Also, in test [2], the activity, percent of control stood at 8.81%. Also, in test [3], the remaining proliferation (% of control), lower = more inhibition is 4.6%. In addition, in [4], the parasite growth, % of DMSO control stood at 7.09%.

Turning to `O=C(O)CCCCC(CCSCc1ccccc1)SCc1ccccc1` (stereo not drawn), the remaining parasite growth % (stronger effect = lower value) in [1] came to 84%. In [2], the activity, percent of control worked out at 84%. Also, in test [3], the remaining proliferation (% of control), lower = more inhibition stood at 70.4%. In test [4], this molecule gave a parasite growth, % of DMSO control of 76.2%.

Regarding `CN1C(C(=O)Nc2ccccn2)=C(O)c2sc(Cl)cc2S1(=O)=O`, the parasite growth, % of DMSO control in [4] is 64.4%.

Regarding `Cc1cc(O)c2c(c1)C(=O)c1cccc(O)c1C2=O`, the max response in test [6] was -7.7% (inactive). For the same molecule, the call in [7] was inactive.

For the molecule `Nc1ccn(C2CO[C@H](CO)O2)c(=O)n1` (stereo partly drawn), the max response in [5] is 19.9% (inactive). In addition, in [4], the parasite growth, % of DMSO control stood at 95.7%.

As for `Nc1ccc(C(=O)Nc2cccc(-c3nc(N4CCOCC4)c4oc5ncccc5c4n3)c2)cn1`, in [4], the parasite growth, % of DMSO control was determined as 6.14%.

Molecule `C#C[C@]1(O)CC[C@@H]2[C@@H]3CCc4cc(O)ccc4[C@H]3CC[C@@]21C` gave a parasite growth, % of DMSO control in test [4] of 75.9%.

Take `O=c1[nH]c(=O)n([C@H]2C[C@@H](O)[C@@H](CO)O2)cc1C=CBr`: the outcome in test [8], in [9] and in test [10] was inactive. Further, in test [5], the max response is 30.7% (inactive).

On to `OC[C@@H](O)[C@@H](O)[C@H](O)[C@@H](O)CO`, for which the max response in test [6] was -5.81% (inactive). The same molecule had a parasite growth, % of DMSO control in test [4] of 100%.

On to `c1ccc2c(Oc3nc(Nc4ccc(N5CCOCC5)cc4)c4ncn(C5CCCCC5)c4n3)cccc2c1`, for which the remaining parasite growth % (stronger effect = lower value) in [1] is -0.456%. For the same molecule, in test [2], the activity, percent of control amounted to 1.45%. The remaining proliferation (% of control), lower = more inhibition in [3] was -1.02%. The same molecule yielded a parasite growth, % of DMSO control in [4] of 6.5%.

On to `COc1ccc2cc([S+]([O-])Cc3ncc(C)c(OC)c3C)nc2c1`, for which the outcome in [8], in test [9] and in test [10] was inactive. Besides, in [5], the max response was 2.05% (inactive). The molecule further gave a parasite growth, % of DMSO control in test [4] of 32.2%.

As to `CN[C@H](CC(C)C)C(=O)N[C@H]1C(=O)N[C@@H](CC(N)=O)C(=O)N[C@@H]2C(=O)N[C@H]3C(=O)N[C@H](C(=O)N[C@H](C(=O)O)c4cc(O)cc(O)c4-c4cc3ccc4O)[C@H](O)c3ccc(c(Cl)c3)Oc3cc2cc(c3O[C@@H]2O[C@H](CO)[C@@H](O)[C@H](O)[C@@H]2O[C@H]2C[C@](C)(N)[C@H](O)[C@H](C)O2)Oc2ccc(cc2Cl)[C@H]1O`, the result in [8], in test [9] and in [10] was inactive. Also, in test [5], the max response was -6.25% (inactive). The parasite growth, % of DMSO control in [4] was 387%.

Consider `COc1cccc2c1C(=O)c1c(O)c3c(c(O)c1C2=O)C[C@@](O)(C(=O)CO)C[C@H]3O[C@H]1C[C@H](N)[C@H](O)[C@H](C)O1`, for which, in [1], the remaining parasite growth % (stronger effect = lower value) was -4.47%. The activity, percent of control in test [2] is -1.95%. Moreover, the remaining proliferation (% of control), lower = more inhibition in test [3] turned out to be 4.32%. The parasite growth, % of DMSO control in test [4] was determined as 3.34%.

`CCCCCCCCCCCCCCCC(=O)OC[C@@H](NC(=O)C(Cl)Cl)[C@H](O)c1ccc([N+](=O)[O-])cc1`: the max response in [5] is 5.04% (inactive).

As to `CN(C)c1ccc2cc(C(=O)N[C@@H](CCCN=C(N)CCl)C(=O)NCc3ccccc3)ccc2c1`, the remaining parasite growth % (stronger effect = lower value) in test [1] is 6.68%. The activity, percent of control in [2] stood at 11.8%. For the same molecule, the remaining proliferation (% of control), lower = more inhibition in test [3] was -0.673%. The molecule further showed a parasite growth, % of DMSO control in test [4] of 5.85%.

Consider `N[C@H]1CN(c2c(F)cc3c(=O)c(C(=O)O)cn(C4C[C@@H]4F)c3c2Cl)CC12CC2` (stereo partly drawn), for which, in [4], the parasite growth, % of DMSO control worked out at 20.3%.
